From PubChem BioAssay (EPA / NIEHS) come the findings set out here.

The source made the active and inactive calls. How the source made its calls: active means hit-call score of the fitted dose curve at least 0.9, where 1 is the maximum; inactive means score below 0.9.

A short description of the first test: CCTE_Shafer_MEA_acute_firing_rate_mean: CCTE's Neural Acute Assay for Mean Firing Rate, Shafer Lab (AID 2284009).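 Further: analyzed for loss of signal so actives lower firing rate relative to DMSO.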 Put shortly:
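Spontaneous spiking of primary rat cortical networks, DIV 13/15, 37 C. Compound 0.03-40 uM, n ≥3 wells; 40 min baseline vs 40 min treated. Endpoint fitted in loss-of-signal direction against DMSO.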
`COc1ccc2c(c1)c(CC(=O)O)c(C)n2C(=O)c1ccc(Cl)cc1`: the compound was classed as inactive. Same read-out and setting: the value for `CC(=O)Oc1ccccc1C(=O)O` was “inactive”. Turning to `COc1ccc(S(=O)(=O)N2C(=O)[C@@](c3ccccc3OC)(N3C[C@H](O)C[C@H]3C(=O)N(C)C)c3cc(Cl)ccc32)c(OC)c1`, the AC50 is 31.8 µM (active). Regarding `CC(C)(C)c1cc(O)c(C(C)(C)C)cc1O`, the AC50 was 25.9 µM (active). In the case of `CN[C@H]1CC[C@@H](c2ccc(Cl)c(Cl)c2)c2ccc(S(N)(=O)=O)cc21`, the call was inactive. Regarding `Cc1ccc(C)c(O)c1C`, the compound was classed as inactive. Consider `C=CCOC(=O)c1ccccc1C(=O)OCC=C`, for which the result was inactive.

A further test is described as follows: CCTE_Harrill_HTTr_Viability_MCF7: CCTE's 6-hour Cell Viability Assessment for the High-Throughput Transcriptomics (HTTr) Platform, in MCF-7 cells cultured in DMEM + 10% fetal bovine serum, Harrill Lab (AID 2284010). Put shortly: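 Eight-point concentration series, six-hour exposure. Propidium iodide exclusion imaged to assess membrane integrity as a cytotoxicity readout; bidirectional fitting was done with DMSO as negative control and activity baseline.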
As to `COc1cc(/C=C/C(=O)CC(=O)/C=C/c2ccc(O)c(OC)c2)ccc1O`, the outcome was inactive. Turning to `COCCOCCOC`, the outcome was inactive. As to `COc1ccc2c(c1)c(CC(=O)O)c(C)n2C(=O)c1ccc(Cl)cc1`, the outcome was inactive. Regarding `COc1cc(-c2nc(NC(=O)c3cc4cc(C)cc(C)c4n3CC(=O)O)sc2CCC2CCCCC2)c(OC)cc1Cl`, the result was inactive. For `COc1ccc(C)cc1N`, the result was inactive. In the case of `COc1cc(S(=O)(=O)O)c(C)cc1N=Nc1c(O)ccc2cc(S(=O)(=O)O)ccc12`, the outcome was inactive. Regarding `COc1cc(C=O)ccc1O`, the result was inactive. Turning to `Cc1ccc(C)c(C)c1`, the result was inactive. As for `Cc1cccc([N+](=O)[O-])c1C`, the result was inactive. For the compound `Cc1nc(-c2ccc3c(c2)CCN(CCC2CCC(NC(=O)/C=C/c4ccc(F)cc4)CC2)CC3)no1` (stereo not drawn), the result was inactive. Consider `O=C(O)Cc1ccccc1Nc1c(Cl)cccc1Cl`, for which the result was inactive. Same read-out and setting: for `CC(=O)Oc1ccccc1C(=O)O` the value was “inactive”; for `COc1ccc(S(=O)(=O)N2C(=O)[C@@](c3ccccc3OC)(N3C[C@H](O)C[C@H]3C(=O)N(C)C)c3cc(Cl)ccc32)c(OC)c1`, “inactive”. As for `CC(C)(C)c1cc(O)c(C(C)(C)C)cc1O`, the result was inactive.

As for `CN[C@H]1CC[C@@H](c2ccc(Cl)c(Cl)c2)c2ccc(S(N)(=O)=O)cc21`, the result was inactive. On the same count and under the same terms, for `Cc1oc(-c2ccccc2)nc1CCOc1cccc2c1ccn2CCC(=O)O` the value was “inactive”; for `Cc1cccc(C)c1O`, “inactive”.

With `CCCCCCCCCCC`, the outcome was inactive.

On to `Cc1ccc(C)c(O)c1C`, for which the outcome was inactive. For the compound `CCOc1ccc2c(c1)C(C)=CC(C)(C)N2`, the outcome was inactive. For the compound `CNC(=O)[C@H]1O[C@@H](n2cnc3c(NCc4cc(Cl)ccc4OCc4cc(C)no4)ncnc32)[C@H](O)[C@@H]1N`, the outcome was inactive.

On to `Cc1c(C(=O)O)c(O)cc2c1C(=O)c1c(O)c([C@@H]3O[C@H](CO)[C@@H](O)[C@H](O)[C@H]3O)c(O)c(O)c1C2=O`, for which the outcome was inactive. On to `Cc1cccc(Nc2cc(Cl)nc(SCC(=O)O)n2)c1C`, for which the result was inactive. Take `C=CCOC(=O)c1ccccc1C(=O)OCC=C`: the result was inactive. For the compound `CCCCC(CC)COC(=O)CC(C(=O)OCC(CC)CCCC)S(=O)(=O)O` (stereo not drawn), the outcome was inactive. As for `Cc1cc(NC(=O)C(=O)O)cc(C)c1Oc1ccc(O)c2c1CCC2`, the result was inactive.

What is called AC50 is the concentration at which the activity in the assay is half-maximal.
